# This is a sample that favours compounds with a hit; in the whole collection about 7.1% have one here.
# SW480 rereplic = DNA re-replication induction in SW480 cells; SW480 DNA re-replication, Hoechst DNA content imaging, 48 h; Potency, µM (series often up to 46.1 µM), without a hit: top-dose re-replication activation, usual class: activators; actives 1.8% (n = 340,000); further: % of control where 0% means no effect; nearly all actives have a fitted effect of over 55% in size
#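 Hoechst fluorescence of nuclei (405 nm excitation, 500-530 nm emission) measured by plate-scanning imager after 48 hr compound exposure at 37 C; re-replication scored as increased number of nuclei with elevated intensity.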
# p53 reactivator = mutant p53 re-activation in reporter cells. H1299 p53-A138V BP100-luciferase reporter, luminescence, 24 h. Potency, µM (doses to about 92.2 µM), for the others: at the top dose activity change, positive = activation, actives largely listed as activators. actives 0.063% (n = 320,000). AID 504706; further: % of control where 0% means no effect; nearly all actives have a fitted effect of over 45% in size
#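 H1299 (p53-null), stable ts p53-A138V + BP100-Luc; 1000 cells/well, Opti-MEM/10% FBS; cpd 4 pt, 1:5; 24 h, 37 deg C, 5% CO2; detection reagent 10 min RT; luminescence.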
# A-T KAP1 phos = candidate therapy for ataxia-telangiectasia; F2112 A-T fibroblasts, KAP-1 phosphorylation AlphaLISA; neocarzinostatin DNA damage 30 min before lysis; Potency, µM (top dose mostly 57.5 µM), inactives show at the top dose activation, hits mostly activators; actives 0.19% (n = 320,000); further: % of control where 0% means no effect; nearly all actives have a fitted effect of over 45% in size
#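 hTERT-immortalized A-T patient fibroblasts (F2112), 500 cells/well in OPTI-MEM, 1% FBS, got compounds for 60 min, then NCS for 30 min at 37C. Lysates were then assayed for phospho-KAP-1 by AlphaLISA (anti-pKAP1 donor, anti-KAP1 acceptor beads), 6 hr at 25C.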
# MCF10A rereplic = induces DNA re-replication in MCF 10a normal breast cells. actives 2.9% (n = 350,000). Potency, µM (doses to about 46.1 µM), without a hit: at the highest dose activity, positive = re-replication, usual class: activators. MCF 10A DNA re-replication, Hoechst nuclear intensity, 48 h. AID 624296; further: % of control where 0% means no effect; nearly all actives have a fitted effect of over 50% in size
# ELG1 genotox = induces genotoxicity in HEK293T cells with luciferase-tagged ELG1 | actives 1.3% (n = 330,000) | HEK293T ELG1-luciferase reporter, luminescence, 16 h | AID 504466 | Potency, µM (series often up to 46 µM), for inactives: top-dose activity change, positive = activation, hits mostly activators; further: % of control where 0% means no effect; nearly all actives have a fitted effect of over 60% in size
#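 DMSO vehicle served as control against compound-treated ELG1-luciferase HEK293T cells; exposure lasted 16 hr at 37 °C and 5% CO2, followed by ONE-Glo luminescence detection after 30 min.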
# ELG1 DNA repair = ELG1-dependent DNA repair inhibition; HEK293T ELG1-luciferase reporter, luminescence, 16 h; DNA damage induced by 5-fluorouridine; Potency, µM (top dose mostly 46.1 µM), without a hit: at the highest dose activity change, negative = inhibition, hits mostly inhibitors; actives 2.3% (n = 330,000); AID 504467; further: on the % scale 0 is the no-effect control and ±100 the full control effect; nearly all actives have a fitted effect of over 55% in size
#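 5-Fluorouridine DNA damage + compound/DMSO, 2,000 cells/well, 16 h, 37 °C/5% CO2. ONE-Glo, 30 min RT, luminescence. Readout = decrease in reporter signal.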
# * hit, by the source's call; ? = inconclusive; / = not tested or not shown; [ ] = remark or other dose. The call rests on the fitted dose curve; in most records, active means well fitted curve in the direction sought with a large enough effect; inconclusive means small, poorly fitted or top-dose-only effect, or another doubt; inactive means no such curve, though single readings can be large; an effect the other way counts as inactive or inconclusive. Potency means the concentration at half of the fitted maximal effect.
SMILES,SW480 rereplic,p53 reactivator,A-T KAP1 phos,MCF10A rereplic,ELG1 genotox,ELG1 DNA repair
CCOC(=O)C1CCN(S(=O)(=O)c2ccc3[nH]c(=O)ccc3c2)CC1,-17%,/,6%,-8%,7%,2%
NNC(=O)c1c(O)c2cccc3c2n(c1=O)CCC3,-5%,-7%,33%,21µM*,-4%,1%
CC1CCN(C(=O)CN2C(=O)NC(C)(c3ccc4ccccc4c3)C2=O)CC1 (stereo unspecified),0%,7%,-4%,-4%,-1%,-16%
CC(=O)Nc1ccc(/C=N/Nc2nc3ccccc3s2)cc1,-7%,?,10%,3%,2.6µM*,?
NC(=O)c1c(-c2ccc(Cl)cc2Cl)csc1NC(=O)Cc1ccccc1,-15%,13%,0%,23µM*,8%,?
COc1ccccc1C(=O)COC(=O)COc1cccc2c1OC(C)(C)C2,-6%,?,-1%,0%,9.2µM*,?
S=C(Nc1ccccc1Cl)Nc1ccc(Cl)cc1Cl,-15%,1%,2%,10%,2%,2%
COc1ccc(N2CC(C)Cn3c2nc2c3c(=O)n(Cc3ccc(F)cc3)c(=O)n2C)c(OC)c1 (stereo unspecified),6%,-5%,4%,-7%,-8%,16µM*
Cc1ccc2oc3c(c(=O)c2c1)C(c1cccc(Cl)c1)N(CCCN1CCOCC1)C3=O (stereo unspecified),0%,-17%,2%,-6%,19%,10µM*
COc1ccc2c(c1)[nH]c1c(=O)n(Cc3ccco3)cnc12,-8%,18%,-8%,0%,18µM*,?
CN(Cc1ccc(C(C)(C)C)cc1)Cc1cccc2ccccc12,-13%,/,/,?,/,/
CC(C)C(Cl)=NOC(=O)Nc1ccc(F)cc1,?,/,/,3.3µM*,/,/
CCN1C(=O)c2cccc3c(NC(=O)c4ccc5c(c4)OCCO5)ccc1c23,?,3%,2%,26µM*,19%,?
O=C(/C=C/c1ccccc1)c1ccccc1,?,12%,1%,?,?,?
Cc1ccc(C(=O)COC(=O)COc2ccccc2[N+](=O)[O-])s1,-4%,1%,2%,-6%,0%,7%
O=S(=O)(c1ccc2c(c1)OCCO2)C1CCC(O)CC1 (stereo unspecified),/,/,-3%,/,/,/
COc1ccc2[nH]c(C(=O)Nc3ccc4c(c3)OCO4)cc2c1,12%,14%,1%,13%,17%,?
O=C(Cc1ccsc1)NCC(=O)Nc1ccc(F)c(F)c1,-3%,0%,-12%,6%,5%,16%
COC(=O)c1ccc(CNC(=O)/C=C/c2cc([N+](=O)[O-])ccc2OC(F)F)cc1,-16%,-5%,-3%,0%,-1%,10µM*
CN1CCN(C(=O)c2cc3nc(-c4ccccc4)cc(-c4ccccc4)n3n2)CC1,?,-4%,0%,13µM*,-4%,?
Cn1c(-c2ccc3c(c2)OCO3)cc(=O)c2ccccc21,-2%,-2%,-3%,-4%,-7%,-31%
COc1ccccc1Nc1cc(C(=O)N2CCc3ccccc3C2)c2ccccc2n1,/,0%,6%,/,-14%,?
Cc1ccnc(NC(=O)C2CCCN(c3ncnc4c3nc3n4CCCCC3)C2)c1 (stereo unspecified),-5%,-5%,8%,?,-7%,?
CC(C(=O)O)n1nc(-c2ccccc2)c2ccccc21 (stereo unspecified),?,1%,2%,11%,0%,-8%
O=C1N/C(=N/O)S/C1=C/c1cccnc1,-12%,6%,3%,4%,0%,21%
